Compound activity as filed in PubChem BioAssay.
Sampled rows, rich in hits. Any-hit rate of the full collection: about 6.5%.
Marburg entry inh = Marburg virus entry inhibition. Marburg virus pseudotyped entry inhibition, cell reporter. Potency, µM (highest dose often 37.8 µM), hits mostly inhibitors. 300,000 tested, 1.8% active. AID 540276; calls by dose curve; tested in HEK293 cells
LASV entry inh = blocks Lassa virus binding to or entry into cells; Potency, µM (top dose mostly 37.9 µM), usual class: inhibitors; 300,000 tested, 1.2% active; Lassa virus pseudotype entry inhibition, cell reporter; calls by dose curve; tested in HEK293 cells; further: nearly all actives have a fitted effect of over 50% in size
Vaccinia Venus = vaccinia inhibition (Venus reporter); Vaccinia virus Venus reporter expression, fluorescence; Potency, µM (doses to about 36.5 µM), actives largely listed as inhibitors; 330,000 tested, 0.46% active; calls by dose curve; tested in A549 cells; further: nearly all actives have a fitted effect of over 30% in size
Vaccinia mCherry = vaccinia inhibition (mCherry reporter); Vaccinia virus mCherry reporter infection, fluorescence; Potency, µM (highest dose often 36.5 µM), actives largely listed as inhibitors; 310,000 tested, 0.63% active; AID 720579; calls by dose curve; tested in A549 cells; further: nearly all actives have a fitted effect of over 35% in size
FMDV inh = antivirals against foot and mouth disease virus. FMDV antiviral cell-based qHTS. Potency, µM (doses to about 57.9 µM), usual class: inhibitors. 410,000 tested, 1.2% active. AID 1159524; calls by dose curve; tested in HEK293T cells; further: read-out not given here; nearly all actives have a fitted effect of over 45% in size
HCMV inh = inhibitors of human cytomegalovirus. HFF cells, HCMV-luciferase reporter, 72 h; stronger effect = lower value. activity change, negative = inhibition, % at 57.5 µM. 410,000 tested, 4.5% active; in the data active means activity change below about -60%; inconclusive means no clear call, values can overlap the other calls; inactive means above about -39%
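Cell-based, HFFs, 1000 cells/well, 16 h 37C; cpds in DMSO + HCMV-luc, MOI 1 PFU/cell; 72 h 37C; OneGlo luminescence after 5 min RT; norm. to buffer vs Salinomycin 10uM.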
Numbers stand for hits; [ ] = remark or other dose.

For COc1ccccc1N(C(=O)c1snc(C(N)=O)c1N)C(C(=O)NC1CCCC1)c1ccc2ncccc2c1 (stereo not given) the results were Marburg entry inh inconclusive, LASV entry inh inconclusive, Vaccinia Venus inactive, Vaccinia mCherry inactive, FMDV inh inactive and HCMV inh -88.
Screening Cc1cc(C)cc(N(C(=O)c2snc(C(N)=O)c2N)C(C(=O)NCC2CCCO2)c2cccs2)c1 (stereo not given) returned Marburg entry inh inconclusive, LASV entry inh inconclusive, Vaccinia Venus inactive, Vaccinia mCherry inactive, FMDV inh inactive and HCMV inh -93.
`NS(=O)(=O)c1cccc(C(=O)OCC(=O)NC2CCCc3ccccc32)c1` (stereo not given) gave FMDV inh inactive and HCMV inh inactive.
COc1ccc(OC)c(-n2c(CNC3CCN(Cc4ccccc4)CC3)nc3ccccc3c2=O)c1 was read as Marburg entry inh inactive, LASV entry inh inactive, FMDV inh inactive and HCMV inh -106.
CN(c1ccccc1)c1nc(N2CCCC2)nc(-n2ccnc2)n1 was read as Marburg entry inh inactive, LASV entry inh inconclusive, Vaccinia Venus inconclusive, Vaccinia mCherry inactive, FMDV inh inconclusive and HCMV inh inactive.
COC(=O)c1c(NC(=O)c2ccc(C(=O)c3ccccc3)cc2)sc2c1CC(C)(C)NC2(C)C was read as Vaccinia Venus inconclusive, Vaccinia mCherry inactive, FMDV inh inactive and HCMV inh inactive.
Screening O=C(NCc1ccc2[nH]c3c(c2c1)CCCC3)c1ccc(S(=O)(=O)N2CCCCC2)cc1 returned Marburg entry inh inactive, LASV entry inh inactive, Vaccinia Venus inactive, Vaccinia mCherry inactive, FMDV inh inconclusive and HCMV inh -78.
`COCCn1c(SCC(=O)NC2CCCC2)nc2ccccc2c1=O` gave Marburg entry inh inactive, LASV entry inh inactive, Vaccinia Venus inactive, Vaccinia mCherry inactive, FMDV inh inactive and HCMV inh -99.7.
`Cc1cc2oc(=O)c(CC(=O)NCCCN(C)C)c(C)c2c2occ(C(C)(C)C)c12` gave Marburg entry inh inconclusive, LASV entry inh inconclusive, Vaccinia Venus inconclusive, Vaccinia mCherry 13µM and FMDV inh inactive.
For CNc1ccc2ncc(-c3cccc(C(=O)N(C)C)c3)n2n1 the results were Vaccinia Venus inactive, Vaccinia mCherry inactive, FMDV inh inactive and HCMV inh -75.
For O=C(CN1C(=O)CSc2ccc(S(=O)(=O)N3CCCC3)cc21)NCc1ccc(F)cc1Cl the results were LASV entry inh inactive, Vaccinia Venus inactive, Vaccinia mCherry inactive, FMDV inh inactive and HCMV inh inactive.
For CN(CC(=O)Nc1ccccc1C(F)(F)F)C(=O)CSc1nnc(-c2ccncc2)n1C the results were FMDV inh inactive and HCMV inh inconclusive.
For Cc1cccc(C)c1NC(=O)c1cc(S(=O)(=O)N2CCC3(CC2)OCCO3)ccc1F the results were Vaccinia Venus inactive, Vaccinia mCherry inactive, FMDV inh inactive and HCMV inh inactive.
`Cc1ccc(NC(=O)/C=C/c2ccco2)nc1` gave Marburg entry inh 7.1µM, LASV entry inh inconclusive, Vaccinia Venus inconclusive, Vaccinia mCherry inconclusive, FMDV inh inactive and HCMV inh -63.
Screening CCOC(=O)c1ccc(Nc2nc3ccccc3nc2NS(=O)(=O)c2ccc(Cl)cc2)cc1 returned LASV entry inh inactive, Vaccinia Venus inconclusive, Vaccinia mCherry 10µM, FMDV inh inconclusive and HCMV inh inactive.
For CN(C)S(=O)(=O)c1ccc(N2CCCC2)c(C(=O)N2CCC(C(N)=O)CC2)c1 the results were Marburg entry inh inactive, LASV entry inh inactive, Vaccinia Venus inactive, Vaccinia mCherry inactive, FMDV inh inactive and HCMV inh inactive.
CCCCn1c(N)c(N(CCOC)C(=O)c2cc(S(=O)(=O)N3CCCCC3)ccc2Cl)c(=O)[nH]c1=O was read as Marburg entry inh inactive, LASV entry inh inactive, Vaccinia Venus inactive, Vaccinia mCherry inactive, FMDV inh inactive and HCMV inh inactive.
Cc1cc(C)c2nc(NC3=NCN(CCN4CCOCC4)CN3)nc(C)c2c1 was read as Marburg entry inh inactive.
Screening CCSc1nsc(NC(=O)Nc2cccc(F)c2)n1 returned Marburg entry inh inconclusive, LASV entry inh inconclusive, Vaccinia Venus inconclusive, Vaccinia mCherry inactive, FMDV inh inconclusive and HCMV inh -98.
For CC(C)Cc1nc(Cl)c(C#N)c2c1CCCC2 the results were FMDV inh inactive and HCMV inh -75.
Screening Cc1ccc(C2=CC(=O)C[C@H](c3ccc(F)cc3)C2)cc1 returned Vaccinia Venus inactive, Vaccinia mCherry inactive, FMDV inh inactive and HCMV inh inactive.
Screening O=C(N/N=C/c1ccoc1)c1cccc(OC(F)(F)C(F)F)c1 returned FMDV inh inactive and HCMV inh inactive.
Screening CCc1ccccc1NC(=O)N1CC(CC)Oc2ccc(Cl)cc21 (stereo not given) returned LASV entry inh inconclusive, Vaccinia Venus inactive, Vaccinia mCherry inactive, FMDV inh inactive and HCMV inh -61.
Screening O=C(COc1ccccc1F)NNC(=O)Cn1c(=O)cnc2ccccc21 returned FMDV inh inactive and HCMV inh inactive.
CN(c1cccc(Cl)c1)S(=O)(=O)c1cccc(C(=O)Nc2nc3ccccc3[nH]2)c1 was read as Marburg entry inh 22.4µM, LASV entry inh inconclusive, Vaccinia Venus 11.2µM, Vaccinia mCherry inconclusive, FMDV inh 12.6µM and HCMV inh -99.4.
Screening COc1ccc(C(=O)NCCc2nnc3ccc(SCC(=O)Nc4ccccc4F)nn23)cc1 returned Marburg entry inh inactive, LASV entry inh inactive, Vaccinia Venus inactive, Vaccinia mCherry inactive, FMDV inh inactive and HCMV inh inactive.
Screening CCCCn1nnc(NC(=O)c2ccc([N+](=O)[O-])cc2Cl)n1 returned Vaccinia Venus inactive, Vaccinia mCherry inactive, FMDV inh inactive and HCMV inh inactive.
For O=C(c1cc(-c2ccncc2)nc2ccccc12)N1CCN(c2ncccn2)CC1 the results were Marburg entry inh 1.1µM, LASV entry inh inactive, Vaccinia Venus inactive, Vaccinia mCherry inactive, FMDV inh inactive and HCMV inh inactive.
For CCN(CC)CCN(C(=O)CCS(=O)(=O)c1ccccc1)c1nc2cc(C)cc(C)c2s1 the results were Marburg entry inh inconclusive, LASV entry inh inconclusive, Vaccinia Venus inactive, Vaccinia mCherry inactive, FMDV inh inconclusive and HCMV inh inactive.
For CCCCCCc1cc2cc(C(=O)NCc3ccccc3)c(=N)oc2cc1O the results were Marburg entry inh inconclusive, LASV entry inh inactive, FMDV inh inactive and HCMV inh -69.3.
N#CC(=C(O)CN1CCN(c2ccccc2F)CC1)c1nc(-c2ccccc2)cs1 was read as Marburg entry inh inconclusive, LASV entry inh inactive, Vaccinia Venus inactive, Vaccinia mCherry inactive, FMDV inh inactive and HCMV inh -71.
`O=C(NC(=S)Nc1ccc(NC(=O)c2ccccc2)cc1)c1ccc(F)cc1` gave Marburg entry inh inactive, LASV entry inh inactive, Vaccinia Venus inactive, Vaccinia mCherry inactive, FMDV inh inactive and HCMV inh inconclusive.
O=C(NCC(c1ccc2c(c1)OCO2)N1CCOCC1)c1c(F)cccc1F (stereo not given) was read as LASV entry inh inconclusive, Vaccinia Venus inactive, Vaccinia mCherry inactive, FMDV inh inactive and HCMV inh inactive.
`COc1ccc(N2Cc3cccc(C(=O)Nc4ccc(F)cc4)c3C2=O)cc1` gave Marburg entry inh inconclusive, LASV entry inh inactive, Vaccinia Venus inconclusive, Vaccinia mCherry inconclusive, FMDV inh inactive and HCMV inh inconclusive.
